A selection: hits, their analogues and other compounds. The true share with any hit is near 1.8%.
UBC13 polyUb: UBC13 polyubiquitin chain formation inhibitors, primary screen, biochemical, TR-FRET, uHTS; Ubiquitin-conjugating enzyme E2 N (Homo sapiens), P61088; hit rate 0.47% among 330,000; inhibition, % at 20 µM; in the data active means inhibition above about 45%, passing the limit was not always enough
Target sequence (P61088 whole entry, looked up): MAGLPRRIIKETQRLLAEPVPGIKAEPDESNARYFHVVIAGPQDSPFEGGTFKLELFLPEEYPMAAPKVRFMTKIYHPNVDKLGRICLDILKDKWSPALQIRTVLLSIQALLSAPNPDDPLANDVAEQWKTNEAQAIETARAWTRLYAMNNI
MBD2 DNA inh: inhibitors of MBD2 binding to methylated DNA, primary screen, biochemical, TR-FRET, DNA-binding domain, human | inhibition, % at 4.4 µM | MBD2 binding to methylated oligonucleotide | AID 686964, 2013 | Methyl-CpG-binding domain protein 2 (Homo sapiens), Q9UBB5 | hit rate 0.31% among 370,000; in the data active means inhibition above about 13%
Target sequence (Q9UBB5 whole entry, looked up, the tested form may be a part): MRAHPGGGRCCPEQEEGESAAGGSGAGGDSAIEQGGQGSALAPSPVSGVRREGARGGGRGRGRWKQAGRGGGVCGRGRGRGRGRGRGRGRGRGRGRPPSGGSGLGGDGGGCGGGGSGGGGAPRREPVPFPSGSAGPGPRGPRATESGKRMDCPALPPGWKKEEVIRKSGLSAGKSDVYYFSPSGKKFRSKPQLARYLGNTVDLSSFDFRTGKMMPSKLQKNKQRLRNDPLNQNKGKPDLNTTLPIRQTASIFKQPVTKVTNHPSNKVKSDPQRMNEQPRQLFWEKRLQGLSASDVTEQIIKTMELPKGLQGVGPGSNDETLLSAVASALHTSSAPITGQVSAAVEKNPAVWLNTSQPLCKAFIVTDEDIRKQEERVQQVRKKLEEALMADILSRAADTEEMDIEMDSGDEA
Neddylation inh: inhibitors of cullin neddylation, primary screen, biochemical, TR-FRET, uHTS, NAE and Ubc12 | NEDD8-conjugating enzyme Ubc12 (Homo sapiens) + NEDD8-activating enzyme E1 regulatory … | calls only at 25 µM | hit rate 0.58% among 360,000 | AID 651699, 2012; in the data active means inhibition above about 36%
UHRF1 binding: UHRF1 methylated DNA binding inhibitors, primary screen, counter-screen for MBD2 inhibitor project, biochemical, TR-FRET, human UHRF1, single concentration. hit rate 0.75% among 370,000. UHRF1 binding to methylated oligo. inhibition, % at 4.4 µM; in the data active means inhibition above about 21%;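 further: UHRF1 SRA domain binding a hemimethylated CpG hairpin DNA probe; 0% = median of test compound wells and 100% = reference inhibitor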
Casp3 UBC13 ctr: CASP3 inhibitor validation, counterassay for project on UBE2N polyubiquitination blockers, biochemical, one dose. shares compounds with UBC13 polyUb. Recombinant caspase-3, Caspase-Glo 3/7 luminescence, 60 min. inhibition, % at 20 µM. hit rate 4% among 1,400;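 active means mean inhibition across replicates above about 26%, limit read from the data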;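 further: plate controls were DMSO with caspase-3 for no effect and DMSO wells lacking enzyme for full effect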
UBC13 conf: UBC13 polyubiquitination inhibitors, single-point retest, confirmation, biochemical, TR-FRET, single concentration; shares compounds with UBC13 polyUb; inhibition, % at 10 µM; hit rate 68% among 1,400; in the data active means inhibition above about 45%
Numbers without * were called inactive.

Cc1cc(N2CCN(C)CC2)nc2ccc(NC(=S)N3CCN(c4ccc(F)cc4)CC3)cc12 was read as UBC13 polyUb 47*, MBD2 DNA inh 5, Neddylation inh inactive, UHRF1 binding -1, Casp3 UBC13 ctr -3 and UBC13 conf 38.
`CC(=O)Nc1cccc(NC(=O)CSc2ncc(C(=O)Nc3ccccc3)c(=O)n2C)c1` gave UBC13 polyUb 82*, MBD2 DNA inh -1, Neddylation inh inactive, UHRF1 binding 0, Casp3 UBC13 ctr 95* and UBC13 conf 86*.
Oc1ccc(CCNc2c3ccccc3nc3ccccc23)cc1O was read as UBC13 polyUb 0, MBD2 DNA inh 10, Neddylation inh inactive and UHRF1 binding 2.
`Cc1nc(N)c2c(Cc3cccc4ccccc34)nn(C(C)(C)C)c2n1` gave UBC13 polyUb 74*, MBD2 DNA inh 6, Neddylation inh inactive, UHRF1 binding 6, Casp3 UBC13 ctr -4 and UBC13 conf 43.
Screening COc1ccc(CCN(/C=C2\Sc3ccccc3C2=O)C(C)=O)cc1OC returned UBC13 polyUb 52*, MBD2 DNA inh 2, Neddylation inh inactive, UHRF1 binding 4, Casp3 UBC13 ctr 0 and UBC13 conf 34.
`Cc1cccc2c1-c1sc(C(=O)NCCCN3CCCC(C)C3)cc1CO2` (centres undefined) gave UBC13 polyUb 67*, MBD2 DNA inh -1, Neddylation inh inactive, UHRF1 binding 0, Casp3 UBC13 ctr 4 and UBC13 conf 97*.
`Cc1cccc(NC(=O)CSCC(=O)Nc2ccccc2C(=O)N2CCCCC2)c1` gave MBD2 DNA inh 6, Neddylation inh inactive and UHRF1 binding 4.
Screening O=C(Nc1ccc2c(c1)CN(Cc1ccco1)CC2)C1CCCO1 (centres undefined) returned UBC13 polyUb 2, MBD2 DNA inh -6, Neddylation inh inactive and UHRF1 binding 0.
For CCC(C)[C@H]1CN=C(N)N1CC1CCCCC1 (some centres undefined) the results were UBC13 polyUb 8.
COc1ccc(CC(=O)N(C)CC(=O)Nc2ccccc2Cl)cc1S(=O)(=O)N1CCOCC1 was read as UBC13 polyUb 52*, MBD2 DNA inh 1, Neddylation inh inactive, UHRF1 binding 0, Casp3 UBC13 ctr 3 and UBC13 conf 41.
O=c1oc2ccccc2cc1-c1nc2c(s1)CCc1ccccc1-2 was read as UBC13 polyUb 32, MBD2 DNA inh -5 and UHRF1 binding -1.
`Cc1cc(C(C)(C)CC(C)(C)C)ccc1OCCOCC[N+](C)(C)Cc1ccccc1` gave UBC13 polyUb 100*, MBD2 DNA inh -1, Neddylation inh inactive, UHRF1 binding -1, Casp3 UBC13 ctr -2 and UBC13 conf 105*.
Screening O=S(=O)(Nc1ccc(Cl)cn1)c1ccccc1 returned UBC13 polyUb 4, MBD2 DNA inh 2, Neddylation inh inactive and UHRF1 binding -1.
`C[C@@H]1O[C@@H](O[C@H]2[C@H](Oc3cc(O)c4c(c3)O[C@H](c3ccc(O)cc3)CC4=O)O[C@H](CO)[C@@H](O)[C@@H]2O)[C@H](O)[C@H](O)[C@H]1O` gave UBC13 polyUb 95*, MBD2 DNA inh 0, Neddylation inh inactive, UHRF1 binding -1, Casp3 UBC13 ctr -7 and UBC13 conf 98*.
CCCCCc1cc(=O)oc2c(C(CCN3CCCC3)c3cc(OC)c(OC)c(OC)c3)c(OC)cc(OC)c12 (centres undefined) was read as UBC13 polyUb 80*, MBD2 DNA inh 4, Neddylation inh inactive, UHRF1 binding 11, Casp3 UBC13 ctr 0 and UBC13 conf 73*.
For O=C1NC(=S)S/C1=C\c1ccc(SCc2ccco2)o1 the results were Neddylation inh inactive.
For Cc1ccc2cc3cc(C(=O)NCCCN4CCCC4)oc3nc2c1 the results were UBC13 polyUb 5, MBD2 DNA inh -6 and UHRF1 binding 5.
For Cn1c(SCC(=O)NCc2ccc3c(c2)OCO3)ncc(C(=O)Nc2ccc(F)cc2)c1=O the results were UBC13 polyUb 50*, MBD2 DNA inh -3, Neddylation inh inactive, UHRF1 binding -4, Casp3 UBC13 ctr 86* and UBC13 conf 45.
O=C(NCCCN1CCCC1)c1ccc2c(c1)N(Cc1ccccc1)CCS2 was read as UBC13 polyUb 55*, MBD2 DNA inh -2, UHRF1 binding 1, Casp3 UBC13 ctr -2 and UBC13 conf 69*.
Screening CCc1ccccc1NC(=S)N1CCN(c2ccccc2F)CC1 returned UBC13 polyUb -4, MBD2 DNA inh -4, Neddylation inh inactive and UHRF1 binding -2.
For O=C(N/N=C/c1ccc([N+](=O)[O-])o1)c1ccc(O)cc1 the results were MBD2 DNA inh 0, Neddylation inh inactive and UHRF1 binding -3.
Screening FC(F)(F)c1cc(CCN2CCNC[C@@H]2c2ccccc2)cc(C(F)(F)F)c1 returned UBC13 polyUb 66*, MBD2 DNA inh 2, Neddylation inh inactive, UHRF1 binding -3, Casp3 UBC13 ctr 3 and UBC13 conf 62*.
For CCCC[C@@H]1C[C@H]1[C@@H](NC(=O)c1cccs1)c1ccc(Cl)cc1 the results were UBC13 polyUb 12.
COCC(=O)Nc1nc(-c2ccccc2)ns1 was read as UBC13 polyUb 12, MBD2 DNA inh 0, Neddylation inh inactive and UHRF1 binding -1.
For O=C(NCC1CCCN(Cc2nccs2)C1)c1cccc2ccccc12 (centres undefined) the results were UBC13 polyUb 0, MBD2 DNA inh -3, Neddylation inh inactive and UHRF1 binding 1.
For COc1cc(C(CCN2CCCC(C)C2)c2c(OC)cc(OC)c3c(-c4ccccc4)cc(=O)oc23)cc(OC)c1OC (centres undefined) the results were UBC13 polyUb 65*, Neddylation inh inactive, Casp3 UBC13 ctr -3 and UBC13 conf 30.
`CC1=CC(C)(C)n2c(O)c(N=NC(N)=S)c3cccc1c32` gave UBC13 polyUb 76*, MBD2 DNA inh 2, Neddylation inh inactive, UHRF1 binding -1, Casp3 UBC13 ctr -1 and UBC13 conf 94*.
`Nc1nc(N)nc(-c2cc(Cl)ccc2Cl)n1` gave UBC13 polyUb -9, MBD2 DNA inh 0, Neddylation inh inactive and UHRF1 binding 0.
